Screening data deposited in PubChem BioAssay by National Center for Advancing Translational Sciences (NCATS).
TDP1 cell noCPT: qHTS for Inhibitors of human tyrosyl-DNA phosphodiesterase 1 (TDP1): qHTS in cells in absence of CPT; Potency, µM (top dose mostly 46.2 µM), usual class: inhibitors; 15% of 420,000 active; DT40 Tdp1-/- hTDP1 cells, no CPT, ATP luminescence, 48 h; AID 686978, 2013; note: nearly all actives have a fitted effect of over 55% in size
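Seeded 400 DT40-hTDP1 cells/well (vehicle DMSO, no 20 nM CPT); pinned compounds; ≥48 hr at 37 °C; CellTiter-Glo luminescence as viability measure.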
HT1080-NT tox: qHTS for induction of synthetic lethality in tumor cells producing 2HG: qHTS for the HT-1080-NT fibrosarcoma cell line; HT-1080-NT fibrosarcoma viability, CellTiter-Glo ATP luminescence, 48 h; Potency, µM (titrated, usually from 46.1 µM), actives largely listed as cytotoxic; 1.6% of 360,000 active; AID 686970, 2013;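 note: NT is the 2HG producing partner of a matched IDH1 knockdown line; nearly all actives have a fitted effect of over 55% in size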
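Viability of the 2HG-overproducing fibrosarcoma line after 48 hours of compound exposure at 37 degrees C was determined by luminescence with CellTiter-Glo, and concentration-effect curves were then fitted and categorized.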
IL1B secr inh: qHTS for Inhibitors of Inflammasome Signaling: IL-1-beta AlphaLISA Primary Screen; THP-1 LPS/ATP IL-1B secretion, AlphaLISA, 16 h; stronger effect = lower value; activity change, % at 57.5 µM; 4.7% of 360,000 active; AID 743279, 2014; in the data active = activity change below about -50%; inconclusive = mostly about -30% to -49%
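THP-1 cells pretreated 1 hr with compounds (up to 57.5 uM final), then stimulated with LPS (250 ng/mL final) plus ATP (1.25 mM final); secreted IL-1B measured by AlphaLISA after 16 hr, decreased signal indicating inhibition.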
TDP1 cell CPT: qHTS for Inhibitors of human tyrosyl-DNA phosphodiesterase 1 (TDP1): qHTS in cells in presence of CPT | Potency, µM (doses to about 46.2 µM), usual class: inhibitors | chicken DT40 Tdp1-/-;hTDP1 cells + 20 nM CPT, ATP luminescence, 48 h | 12% of 420,000 active; note: nearly all actives have a fitted effect of over 55% in size
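Chicken DT40 Tdp1-/- cells stably complemented with human TDP1 were seeded at 400 cells/well in medium containing 20 nM camptothecin, exposed to pin-transferred compounds, and grown at 37 °C for at least 48 hr. Viability was read as ATP luminescence.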
HT1080 IDH1KD tx: qHTS for induction of synthetic lethality in tumor cells producing 2HG: qHTS for the HT-1080-IDH1KD cell line; HT-1080 IDH1 knockdown viability, ATP luminescence, 48 h; Potency, µM (series often up to 46.1 µM), usual class: cytotoxic; 2% of 360,000 active
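CellTiter-Glo luminescence after 48 h compound exposure at 37 degrees C of IDH1-knockdown HT-1080 cells in 5% FBS RPMI. %Activity scaled between DMSO wells and cell-free media wells, with curves fitted and assigned curve classes.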
ELG1 DNA repair: qHTS screen for small molecules that inhibit ELG1-dependent DNA repair in human embryonic kidney (HEK293T) cells expressing luciferase-tagged ELG1 | HEK293T ELG1-luciferase reporter, luminescence, 16 h; DNA damage induced by 5-fluorouridine | Potency, µM (titrated, usually from 46.1 µM), hits mostly inhibitors | 2.3% of 330,000 active | AID 504467, 2011; note: nearly all actives have a fitted effect of over 55% in size
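Overnight (16 hr) co-exposure of 2,000 cells/well to 5-fluorouridine and compound at 37 °C preceded detection. Luciferase was quantified via ONE-Glo luminescence; loss of signal denotes inhibition.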
Numbers stand for hits; i = inactive; ? = inconclusive; nt = no result given; [ ] = dose if it differs, or a comment. Most compounds without a hit are left out; they make up all but 19% or so of the library. Unless noted, calls come from the whole dose curve; as a rule, active = well fitted curve in the direction sought with a large enough effect; inconclusive = small, poorly fitted or top-dose-only effect, or another doubt; inactive = no such curve, though single readings can be large; an effect the other way counts as inactive or inconclusive.

SMILES	TDP1 cell noCPT	HT1080-NT tox	IL1B secr inh	TDP1 cell CPT	HT1080 IDH1KD tx	ELG1 DNA repair
CC(C)(C)n1cnc2cc(NCc3cccs3)ccc21	i	i	-59	?	i	?
NC(=O)C1c2ccccc2CCc2ccccc21	i	nt	nt	i	nt	nt
CCCCNC(=O)C1(C)CCN1C(=O)c1ccc2sccc2c1 (stereo not drawn)	?	i	i	?	i	nt
Cc1ccccc1-n1sc2cc(F)ccc2c1=O	2.6µM	18µM	-105	1.8µM	21µM	?
COc1cc2ncc(S(=O)(=O)c3ccccc3)c(N3CCCC(C)C3)c2cc1OC (stereo not drawn)	12µM	i	i	?	?	18µM
O=c1[nH][nH]c2c1[C@H](c1ccc(F)cc1)O[C@H](CCc1ccccc1)C2	i	i	i	i	i	nt
N[C@@H](Cc1cc(-c2ccc(Cl)cc2Cl)cc(CP(=O)(O)O)c1O)C(=O)O	i	nt	nt	i	nt	nt
COc1cc(OC)c2c(C)c(CC(=O)NCCc3ccccc3OC)c(=O)oc2c1	i	nt	nt	i	nt	nt
CCOc1ccc(-n2c(SCC(=O)NCC3CCCO3)nc3c([nH]c4ccccc43)c2=O)cc1 (stereo not drawn)	i	nt	nt	i	nt	nt
COC(=O)C1(Cc2cc(-c3ccc(OC)cc3OC)no2)CCN(C(=O)OC(C)(C)C)CC1	20.6µM	i	i	?	i	?
O=C(CN1C(=O)S/C(=C\C=C\c2ccccc2)C1=O)Nc1cccc(O)c1	?	?	-109.8	?	?	?
CCOC(=O)Cc1csc(NC(=O)Nc2ccc(OC(F)(F)F)cc2)n1	18.4µM	i	i	?	?	2.06µM
COC(=O)C(C)Sc1nc2c(cnn2-c2ccc(F)cc2)c(=O)[nH]1 (stereo not drawn)	i	i	i	i	i	i
O=C(Nc1ccc(N2CCCCCC2)cc1)c1ccccc1Cl	16µM	12µM	?	13µM	8.2µM	?
O=C(NC1CCCC1)C(c1ccccn1)N(C(=O)c1csnn1)c1ccccc1F (stereo not drawn)	i	i	i	i	i	i
O=c1c(-c2ccc(F)cc2)nc2cnc(Nc3ccccc3)nc2n1Cc1cccs1	?	nt	nt	i	nt	nt
Cc1cccc(C(=O)NCC(=O)OCC(=O)c2ccc3ccccc3c2)c1	i	nt	nt	i	nt	nt
COC(=O)Cc1[nH]n(-c2nc3ccccc3s2)c(=O)c1C(C)=O	10µM	i	i	i	i	?
OCCCn1c(C2CCCN2c2nc(-c3ccc(F)cc3)cs2)nc2cc(Cl)c(N3CCCCC3)cc21 (stereo not drawn)	21µM	i	i	?	i	nt
CC(=O)Nc1ccc(-c2ccnc3c2CC(C)(C(=O)NCc2cccc(Cl)c2)O3)cc1 (stereo not drawn)	23µM	?	i	?	?	nt
COc1ccc(Cl)cc1NC(=O)CSc1nc(=O)[nH]c2c1CCC2	?	nt	nt	i	nt	nt
CCOc1cccc2cc(C(=O)NCc3ccccc3)c(=N)oc12	?	i	i	?	i	i
O=C(NCCCN1CCOCC1)c1ccccc1N1C(=O)[C@@H]2Cc3c([nH]c4ccccc34)C(c3ccc(F)cc3)N2C1=O (stereo partly drawn)	14.6µM	i	i	9.2µM	i	?
Cc1ccc(C(=O)Nc2ccc(S(=O)(=O)N3CCOCC3)cc2)cc1Br	?	?	nt	i	i	nt
COc1ccc(-c2nc(CS(=O)(=O)CC(=O)NC3CCC(C)CC3)c(C)o2)cc1 (stereo not drawn)	i	i	i	?	i	i
SMILES	TDP1 cell noCPT	HT1080-NT tox	IL1B secr inh	TDP1 cell CPT	HT1080 IDH1KD tx	ELG1 DNA repair
Cc1nnc(NC(=O)C2CCN(C(=O)c3ccsc3)CC2)s1	i	nt	nt	i	nt	nt
CCOC(=O)C1(C)CCN1C(=O)c1cc(F)cc(F)c1 (stereo not drawn)	i	i	i	i	i	nt
CC(Cc1ccccn1)NC(=O)CCc1nnc(C2CCCCC2)o1 (stereo not drawn)	i	?	i	i	i	?
O=C(O)c1cc(N2N=C(C(F)(F)F)/C(=C/C=C/c3ccco3)C2=O)ccc1Cl	18µM	i	i	?	i	i
CCOc1ccc(N(CC)S(=O)(=O)N2CCCC(C(=O)Nc3cc(Cl)ccc3OC)C2)cc1 (stereo not drawn)	18µM	nt	nt	?	nt	nt
Cc1ccc(C)c(N(C(=O)c2csnn2)C(C(=O)NC2CCCCC2)c2ccccn2)c1 (stereo not drawn)	i	i	i	i	i	i
COc1cc2nc(N3CCCN(C)CC3)nc(N)c2cc1OC	?	i	nt	?	i	nt
c1ccc(-c2csc(Nc3nc(N4CCOCC4)nc(N4CCOCC4)n3)n2)cc1	10µM	i	?	?	i	5.8µM
COc1ccc(-c2csc(NC(=O)c3ccccc3NS(=O)(=O)c3ccc(F)c(F)c3)n2)cc1	2.6µM	?	-68	2.3µM	1.6µM	?
c1ccc(-c2cc3c(N4CCN(c5ncccn5)CC4)ncnc3s2)cc1	?	i	i	?	i	i
O=C(CCN1C(=O)/C(=C/c2ccc(F)cc2)SC1=S)N[C@@H](CO)Cc1ccccc1	21µM	i	-52	16µM	i	i
COc1ccc(-c2cc(C(F)(F)F)n3nc(C(=O)N4CCN5CCCC5C4)cc3n2)cc1OC (stereo not drawn)	?	i	i	?	i	i
CC(=NNC(=S)Nc1ccccc1)c1ccccn1	0.116µM	?	?	0.0259µM	?	nt
CSc1ncc(Cl)c(C(=O)Nc2c(C(=O)Nc3cccc(C)c3)oc3ccccc23)n1	i	nt	nt	i	nt	nt
COC(=O)[C@]12CCCCC=C1N(Cc1ccc3c(c1)OCO3)C(=O)[C@H](CC(=O)NCCC(C)C)C2	?	i	?	?	i	nt
CC(C)(C)[C@@H]1COC(=O)[C@H](Cc2ccc(F)cc2)C/C=C\C[C@@H](CC(=O)N(CCO)Cc2ccccc2)C(=O)N1	21µM	i	i	16µM	i	i
CC1(C)CC(=O)C(/C=N/n2c(C(F)(F)F)nc3ccccc3c2=O)=C(O)C1	?	i	i	16µM	?	i
CC1=C(C(=O)OC2CCCCCCC2)C(c2cc3c(cc2Br)OCO3)CC(=O)N1 (stereo not drawn)	?	?	-59	?	?	i
CC1=C/C(=N\NC(=S)NCc2ccccc2)CC1	1.3µM	i	i	1.5µM	i	i
Cc1nc(N2CCCC2)c2c(C(=O)N3CCN(c4ccc(F)cc4)CC3)c(C)oc2n1	i	nt	nt	i	nt	nt
Cc1ccc(NC(=O)c2c3c(nc4ccccc24)CCC3)cc1S(=O)(=O)N(C)C	?	i	i	16µM	i	i
COc1ccc(C)cc1NC(=O)c1ccccc1N(C)S(=O)(=O)c1ccccc1	20.6µM	i	i	?	i	i
